20 compounds from PubChem BioAssay (NCI) can be followed below.

The panel holds about 79,000 compounds, 15% with a hit somewhere; the sample as a whole holds those more often. Values without a mark were called inactive. Calls of active or inactive are those of the source. Rule as the data show it: active = growth inhibition above about 70%; inactive = the rest.

A short description of assay [1]: NCI Yeast Anticancer Drug Screen. Data for the rad50 strain (AID 155).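 Also: 0% = growth of vehicle-only cultures of the same strain.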 To be noted: S. cerevisiae rad50 strain growth inhibition, active compounds read high; at 50.0 µM unless noted. Put shortly: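 Cells are treated with compound, grown, and their growth is then scored against vehicle-only cultures of the same repair-deficient yeast strain.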
Assay [2] in a line: NCI Yeast Anticancer Drug Screen. Data for the mec2-1 strain (AID 157). The conditions noted are these: S. cerevisiae mec2-1 strain, active compounds read high; at 50.0 µM unless noted. Put shortly:
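Mutant yeast (mec2-1) grown with compound; growth inhibition relative to vehicle control reported.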

The nature of assay [3]: NCI Yeast Anticancer Drug Screen. Data for the sgs1 mgt1 strain (AID 161).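 Also: 0% = growth of cultures given vehicle only.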 To be noted: S. cerevisiae sgs1 mgt1 strain, active compounds read high; at 50.0 µM unless noted. Put shortly:
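This yeast growth screen uses a strain with defined DNA-repair lesions; compound-treated growth is compared with vehicle-treated growth.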

A short description of assay [4]: NCI Yeast Anticancer Drug Screen. Data for the cln2 rad14 strain (AID 165).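 Also: 0% = growth equal to vehicle treated cultures.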 The conditions noted are these: S. cerevisiae cln2 rad14 strain, active compounds read high; at 50.0 µM unless noted. Put shortly: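 Readout is yeast growth inhibition versus vehicle-treated controls, using a strain with cln2 and rad14 alterations exposed to compound.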
Assay [5] in a line: NCI Yeast Anticancer Drug Screen. Data for the bub3 strain (AID 167). The conditions noted are these: S. cerevisiae bub3 mutant strain, active compounds read high; at 50.0 µM unless noted. A digest of the protocol:
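Part of a panel of yeast mutants defective in DNA damage repair or cell cycle regulation. Each strain is grown with compound, and inhibition is calculated relative to solvent-treated cultures.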

The nature of assay [6]: NCI Yeast Anticancer Drug Screen. Data for the mlh1 rad18 strain (AID 175). To be noted: S. cerevisiae mlh1 rad18 strain growth inhibition, active compounds read high; at 50.0 µM unless noted. A digest of the protocol: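 Genetically defined yeast (DNA repair-deficient) exposed to compounds; growth inhibition determined relative to vehicle.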

As for `CCCCC1(N=[N+]=[N-])C(=O)C2C=CC=C3c4ccccc4N(C1=O)C32` (stereo not given), the growth inhibition in assay [1] is -1.15%; in assay [2], -11.2%; in assay [3], -5.8%; in assay [4], -43.2%; in assay [5] it was 34.7%; in assay [6] it was 2.85%.
For the compound `CN[C@@H]1[C@H](O)[C@H](NC)[C@H]2O[C@@]3(O)C(=O)C[C@@H](C)O[C@H]3O[C@@H]2[C@H]1O`, the growth inhibition in assay [1] was 7.35%; in assay [2], -23.1%; in assay [3], -21.9%; in assay [4], 7.45%; in assay [5] it was -12.6%; in assay [6], -9.1%.
Take `CN(C)c1ccc(NC(=O)C(c2ccccc2)c2ccccc2)cc1`: the growth inhibition is 6.8% in assay [1]; -14.6% in assay [2]; 0.4% in assay [3]; -23.8% in assay [4]; 4.35% in assay [5]; -12.9% in assay [6].
As for `O=C(N=C(Oc1ccccc1)Oc1ccccc1)N=C(Oc1ccccc1)Oc1ccccc1`, the growth inhibition in assay [1] is 19.9%; in assay [2], 9.15%; in assay [3], 8.4%; in assay [4], 20.3%; in assay [5], 9.15%; in assay [6], 36%.
For `COc1ccc(C(c2cc3c(cc2O)OCO3)N2CCN(C(c3ccc(OC)c(OC)c3)c3cc4c(cc3O)OCO4)CC2)cc1OC` (stereo not given), the growth inhibition was -3% in assay [1]; 1.05% in assay [2]; 1.6% in assay [3]; 17.4% in assay [4]; 2.2% in assay [5]; -17.1% in assay [6].
`CCOC(=O)Cc1ccc(N(CCO)CCO)cc1`: the growth inhibition was 5.15% in assay [1]; 7.4% in assay [2]; 22.8% in assay [3]; -0.2% in assay [4]; 12.9% in assay [5]; 5.55% in assay [6].
Regarding `C=C1OC(n2cnc3c(=N)n(O)cnc32)C2OC(C)(C)OC12` (stereo not given), the growth inhibition in assay [1] is -3.6%; in assay [2], 4.75%; in assay [3], 13.2%; in assay [4] it was -16.4%; in assay [5], 1.9%; in assay [6], -16.5%.
For `C[N+]1(CCN[N+]2(C)CCCCC2)CCc2ccccc2C1` (stereo not given), the growth inhibition was -5.55% in assay [1]; -14.7% in assay [2]; -44.5% in assay [3]; -20.3% in assay [4]; -39.3% in assay [5]; -3.25% in assay [6].
Consider `O=C1/C(=C\C=C\c2ccccc2)CCCC/C1=C\C=C\c1ccccc1`, for which the growth inhibition in assay [1] was 11.3%; in assay [2] it was -0.35%; in assay [3] it was -0.95%; in assay [4] it was 5.95%; in assay [5], -1.4%; in assay [6], 8.35%.
Regarding `CC(O)COC(C)C` (stereo not given), the growth inhibition in assay [1] is 8.55%; in assay [2], -5.7%; in assay [3] it was 17.7%; in assay [4], 2.85%; in assay [5] it was -1.85%; in assay [6], 19.8%.
Turning to `CCN(CC)N=Nc1ccc(C(=O)O)cc1`, the growth inhibition in assay [1] was 9.55%; in assay [2], 1.7%; in assay [3], -10.1%; in assay [4], -8.8%; in assay [5] it was 5.85%; in assay [6], -2%.
`CCOC(=O)c1cnc2c(cnn2CC)c1N1CCCCC1`: the growth inhibition in assay [1] is -13.9%; in assay [2], 28.2%; in assay [3], 18.9%; in assay [4] it was -36.9%; in assay [5], 36.6%; in assay [6], 23.4%.
As for `C[n+]1cn(-c2nc3ccccc3nc2[N-]S(=O)(=O)c2ccccc2)c2ccccc21`, the growth inhibition was -0.2% in assay [1]; -5.7% in assay [2]; -13.2% in assay [3]; -18.4% in assay [4]; -20.1% in assay [5]; -38.5% in assay [6].
On to `Cc1cc(C)nc(NS(=O)(=O)c2ccc(NC(=O)NC(F)(F)F)cc2)n1`, for which the growth inhibition was -41% in assay [1]; -30.2% in assay [2]; -63% in assay [3]; 15.8% in assay [4]; 26.9% in assay [5]; -23.9% in assay [6].
Regarding `Nc1nc(=S)c2c(ncn2CCO)[nH]1`, the growth inhibition in assay [1] was -25.1%; in assay [2], -32.2%; in assay [3] it was 15.3%; in assay [4], 3.4%; in assay [5], -16.1%; in assay [6], 3.85%.
`CC1(C)C2CC(C(=O)O)C1C2` (stereo not given): the growth inhibition in assay [1] is 2.75%; in assay [2], 5.8%; in assay [3] it was 2.05%; in assay [4], 3.8%; in assay [5], -10.8%; in assay [6], -19.1%.
`CC(=O)C[N+](C)(C)C`: the growth inhibition in assay [1] is -12.9%; in assay [2] it was -17.1%; in assay [3], -14.8%; in assay [4], -7.45%; in assay [5] it was -20.8%; in assay [6] it was 12.7%.
On to `Nc1ccccc1C1CCCCC1`, for which the growth inhibition in assay [1] is 32.1%; in assay [2] it was -13.6%; in assay [3], 52%; in assay [4], -19.4%; in assay [5], 3.95%; in assay [6], 26.6%.
On to `C/C(CC(=O)Nc1cc(Cl)c(Cl)cc1Cl)=N\NS(=O)(=O)c1ccc(C)cc1`, for which the growth inhibition in assay [1] is -3.05%; in assay [2], -6.8%; in assay [3], 3.35%; in assay [4] it was -53.9%; in assay [5] it was -1.2%; in assay [6], 2.75%.
Consider `O=C(Nc1ccc(Cl)cc1[N+](=O)[O-])Oc1ccc(C2CCCCC2)cc1`, for which the growth inhibition in assay [1] is 98.2% (active); in assay [2], 94.3% (active); in assay [3], 98% (active); in assay [4], 87% (active); in assay [5] it was 98% (active); in assay [6] it was 97.5% (active).
